# Most compounds without a hit are left out; they make up all but 1.8% or so of the library.
# RPL19A-GFP yeast: modulators of TOR pathway RPL19A-GFP in S. cerevisiae | S. cerevisiae RPL19A-GFP strain, flow cytometry, 3 h; stronger effect = lower value | AID 2025 | actives 0.3% (n = 330,000) | percent response vs DMSO, % at 10 µM;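 active means percent response vs DMSO below 50%; inconclusive means fewer than 70 events counted for the yeast strain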;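 further: median channel GFP fluorescence of the barcoded RPL19A-GFP strain; lower means less RPL19A-GFP as with rapamycin TOR inhibition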
# CIT2 TOR yeast: yeast TOR pathway CIT2-GFP modulation. actives 0.065% (n = 320,000). S. cerevisiae CIT2-GFP strain, flow cytometry, 3 h; 100 means same as DMSO wells. GFP response vs DMSO, % at 10 µM;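 active means GFP response relative to DMSO above a set limit, near the screen mean plus 3 SD, cut at about 150% in these data; inconclusive means Fewer than 70 cells measured for a yeast strain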;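 further: ratio of well median GFP fluorescence to mean of DMSO wells on the plate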
# AGP1-GFP MLPCN: alters AGP1-GFP fluorescence in TOR pathway yeast screen | S. cerevisiae AGP1-GFP multiplex flow cytometry, 3 h; GFP as percent of DMSO wells | GFP response vs DMSO, % at 10 µM | actives 0.02% (n = 320,000);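 active means GFP response relative to DMSO above a set limit, near screen average plus 3 SD, cut at about 150% in these data; inconclusive means fewer than 70 cells counted for the yeast strain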;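 further: median GFP channel fluorescence of the gated AGP1 strain per well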
# LAP4 TOR yeast: alters LAP4-GFP fluorescence in TOR pathway yeast screen; actives 0.34% (n = 320,000); S. cerevisiae LAP4-GFP multiplex, flow cytometry GFP, 3 h; median GFP as percent of DMSO wells; GFP response vs DMSO, % at 10 µM;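 active means GFP response vs DMSO above a set limit, about the screen mean plus 3 SD, cut at about 150% in these data; inconclusive means under 70 cell events counted for the yeast strain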
# Myeloid diff 2: compounds promoting myeloid differentiation. ER-HoxA9 myeloid progenitors, lysozyme-GFP differentiation, flow cytometry. calls only at 10 µM. actives 1% (n = 360,000). AID 624256;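 active means normalized GFP-positive differentiation at or above the plate's own cutoff, the solvent-only control mean plus 3 SD; inconclusive means no clear call, values can overlap the other calls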;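 further: cells exposed to compound for four days before flow analysis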
# MEP2-GFP yeast: alters MEP2-GFP fluorescence in TOR pathway yeast screen | S. cerevisiae MEP2-GFP strain, flow cytometry GFP, 3 h; 100% = DMSO control level | GFP response vs DMSO, % at 10 µM | actives 0.51% (n = 330,000);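 active means GFP response versus DMSO above a set limit, roughly screen mean plus 3 SD, cut at about 180% in these data; inconclusive means fewer than 70 cells counted for a yeast strain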;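 further: median GFP fluorescence of the barcode-gated MEP2-GFP cells per well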
# Numbers stand for hits; – = inactive; ? = inconclusive; · = no result given; + = active, no number; [ ] = dose if it differs, or a comment.
SMILES,RPL19A-GFP yeast,CIT2 TOR yeast,AGP1-GFP MLPCN,LAP4 TOR yeast,Myeloid diff 2,MEP2-GFP yeast
CCc1ccccc1NC(=O)C1CCN(S(C)(=O)=O)CC1,–,–,–,–,+,–
COc1ccc2oc3c(ccc[n+]3C)c(=O)c2c1,·,·,·,·,–,·
O=C(CCC(=O)c1cccs1)c1cccs1,–,–,–,–,+,–
CCCCNc1nc(CC(C)=O)ns1,–,–,–,–,–,–
Cc1ccc([C@@H]2C[C@H]3[C@@H](CN2S(=O)(=O)c2ccc(C)cc2)C(=O)C[C@@H](c2cccc(Cl)c2)N3S(=O)(=O)c2ccc(C)cc2)cc1,·,·,·,·,–,·
Nc1ccccc1Nc1ccccc1,–,–,–,–,+,–
CCN1CCN(CCC2Oc3cc([N+](=O)[O-])ccc3NC2=O)CC1 (configuration not stated),–,?,?,–,–,375[may fluoresce violet]
O=S(=O)(c1ccc(Oc2ccc(-c3nnco3)cc2)nc1)N1CCC(Cc2ccccc2)CC1,27[may fluoresce violet],?,?,–,–,222[may fluoresce violet]
COc1cccc(-c2ncc3ccccc3c2CO)c1,–,–,–,–,–,–
CCCCCCCC(=O)NNC(=O)c1c(O)c2ccccc2n(CC)c1=O,–,–,–,–,+,–
Cc1sc2nc(C3CC3)nc(SCC(=O)N3c4ccccc4CC3C)c2c1C (configuration not stated),–,–,–,–,+,–
CCC(=O)Nc1nc2cc(OC)ccc2s1,15[may fluoresce violet],?,?,–,–,269[may fluoresce violet]
CC(=NNC(=O)c1ccc(NS(=O)(=O)c2ccc(Br)cc2)cc1)c1cccnc1,–,–,–,–,–,–
CC(=O)c1ccc(C(=O)N2CCCC(Nc3ccccc3)C2)s1 (configuration not stated),–,–,–,–,–,–
Cc1ccc2[nH]c(C(=O)NN=C3CCCCC3)c(-c3ccccc3)c2c1,–,–,–,–,+,–
O=C(COc1ccccc1)Nc1nc2cc3c(cc2s1)OCO3,–,–,–,–,–,–
CN(Cc1ccccc1)C(=O)[C@@H]1CCCN1C(=O)[C@@H]1CCCN1C(=O)OC(C)(C)C,·,·,·,·,–,·
C=CCSC(=C(C#N)C#N)c1cc2c([nH]1)CCCC2,–,–,–,–,+,–
CC1CCCCC1NC(=O)CSc1nnc(COc2ccccc2Cl)o1 (configuration not stated),–,–,–,–,–,–
Cc1ccnc(NC(=O)CCC2CCCCC2)c1,–,–,–,–,–,–
CCOC(=O)C1=C(C)NC(=O)CC1c1cc2c(cc1Br)OCO2 (configuration not stated),–,–,–,–,–,–
CC(/C=N\NC(=O)Cn1c(C)nc2ccccc21)=C\c1ccccc1,–,–,–,–,+,–
O=C(NCCSc1ccccc1)c1ccc(Br)cc1,–,–,–,–,–,–
COc1ccc(CCn2ccc(O)c(Cc3ccc(Cl)cc3)c2=O)cc1OC,–,–,–,–,+,–
CCCS(=O)(=O)N1CCC(C(=O)c2cccc(C(F)(F)F)c2)CC1,–,–,–,156,–,186
SMILES,RPL19A-GFP yeast,CIT2 TOR yeast,AGP1-GFP MLPCN,LAP4 TOR yeast,Myeloid diff 2,MEP2-GFP yeast
O=C1OC(c2ccccc2)(c2ccc3cc(O)ccc3c2)c2ccccc21 (configuration not stated),·,·,·,·,+,·
COc1ccccc1C=C(C(=O)c1ccccc1)c1ccccc1,·,·,·,·,–,·
COc1cccc(/C=N/NC(=O)c2ccoc2C)c1,–,?,?,–,–,322[may fluoresce violet]
CC1(C)CC(=O)/C(=C(\O)c2ccccc2)C(=NCCO)C1,38[may fluoresce violet],?,–,–,–,206[may fluoresce violet]
CC1(C)CC(=O)c2sc(N3CCCCC3)nc2C1,–,?,–,–,–,218[may fluoresce violet]
O=C(O)c1cc2c([nH]c1=O)CCCC2,–,–,–,–,–,–
CN1/C(=C\C(=O)c2cccc(S(=O)(=O)N3CCCCC3)c2)C(C)(C)c2ccccc21,–,162.1,–,–,–,–
CN1CC=C2C(C#N)=C(N)C(C#N)(C#N)[C@H](c3cccc(Cl)c3)C2C1 (some centres not stated),–,–,–,–,–,–
Cc1ccc(C2OC34CCCCCC3C(C#N)(C(=N)O4)C2(C#N)C#N)cc1 (configuration not stated),–,?,?,–,–,197.1[may fluoresce violet]
COc1cc(C(=O)NCC(=O)NCCCSc2ccccc2)cc(OC)c1OC,–,–,–,–,–,–
COc1ccc(NC(=O)c2cccs2)cc1,46[may fluoresce violet],?,·,–,–,297[may fluoresce violet]
COc1ccc(C(=O)/C=C/c2ccc(N(C)C)cc2)c(OC)c1,–,–,–,–,+,–
CC(/C=N/NC(=O)CSc1nc(C)cc(C)n1)=C\c1ccccc1,–,–,–,–,–,–
CCc1ccccc1NC(=O)NC1CC2CCC(C1)N2Cc1ccco1 (configuration not stated),–,–,–,–,–,–
Cc1ccc(CNc2nc(N)c([N+](=O)[O-])c(Nc3ccc(F)cc3)n2)cc1,–,–,–,–,–,–
N#C/C(=C\c1ccc([N+](=O)[O-])o1)C(=O)Nc1ccc(F)cc1,–,?,–,323[may fluoresce violet],?,823[may fluoresce violet]
COc1ccc(CCN2C(=O)CSC2=Nc2ccc(C(C)C)cc2)cc1OC,–,–,–,–,+,–
Cc1cc(C)c2nc3nc(C)c(C)cc3c(N)c2c1,·,·,·,·,+,·
CC(C)C(=O)N1CCN(c2ccccc2NC(=O)c2ccco2)CC1,39[may fluoresce violet],?,?,–,–,292[may fluoresce violet]
NNC(=O)c1cc2c(s1)CCCCCC2,–,–,–,–,+,–
CCC(=O)Nc1ccc2c(c1)OCCO2,–,–,–,–,–,–
O=C(O)C1CCCCC1C(=O)Nc1ccc(F)cc1F (configuration not stated),15[may fluoresce violet],?,?,?,–,?
O=S(=O)(/N=C(\c1ccccc1)N1CCOCC1)c1ccc(Cl)cc1,–,–,–,–,–,–
O=C1CSc2ccccc2N1Cc1ccccc1F,–,–,–,–,–,–
CCOC(=O)c1nc2cc3n(c(C)c-2c1C)C(C)C(C)=C3C (configuration not stated),–,–,–,–,–,–

# Screens (PubChem)
